Measurements from PubChem BioAssay AID1347431 (National Center for Advancing Translational Sciences (NCATS), 2020).
Fewer than 10 of roughly 1,200 compounds were called active. The list is a sample of the results. Values without a mark were called inactive. Calls come from the whole dose curve; as a rule, active = well fitted curve in the direction sought with a large enough effect; inconclusive = small, poorly fitted or top-dose-only effect, or another doubt; inactive = no such curve, though single readings can be large or run the other way.

Experiment: Confirmatory qHTS assay for inhibitors of Activation Induced Cytidine Deaminase (AID): UDG signals; note: 0% is about no effect
Details: UDG coupled enzyme activity counter-screen; series mostly up to 115 µM; activity change, negative = inhibition: at the top concentration
Text: Assay Provider (PI) Patricia Gearhart Ph.D.
National Institute on Aging
National Institute of Health (NIH), Bethesda, MD
Assay Provider (PI) Rahul Kohli Ph.D.
Perelman School of Medicine
University of Pennsylvania, Philadelphia, PA
Activation-Induced Deaminase (AID) is a cytosine deaminase which converts cytosine into uracil within stretches of ssDNA. The presence of uracil in DNA initiates a cascade of mutagenic DNA repair to introduce point mutations and DNA double strand breaks. Specific targeting of AID to the immunoglobulin heavy chain loci (Igh) promotes mutagenesis in the antibody variable region for somatic hypermutation (SHM) or switch regions leading to class switch recombination (CSR). However, AID also plays a role in accumulating unnecessary mutations across the genome. Mis-targeting of AID results in the initiation of tumor development and leads to greater drug resistance among cancer cells when continually expressed. To identify an AID inhibitor, a small molecule library will be screened in collaboration with NCATS core facility at NIH. To confirm biological function, inhibitors will be examined in an in vitro murine B-cell activation assay and subsequent secondary validation screens. Top molecules will be further screened to identify inhibitory efficacy against a wild type primary splenocytes assay. Using these approaches, we hope to identify a small molecule with great efficacy and low toxicity for use as a molecular probe to further characterize AID's intricacies, or even as a therapeutic.
A FRET based analysis of cytosine deamination, was developed to identify potential inhibitors of AID catalytic activity. This screen has two signal output, Read 1 evaluates the AID inhibition response. The second readout (Read 2) evaluates UDG response and is uses as a counterscreen to exclude false positive inhibitors. Inhibition in AID and inactivity in the UDG signal is the desired outcome for this assay.
SEQUENCE No. (e.g., 1, 2, 3, etc.); […] (e.g., Cells, Incubation, Reagent, etc.); VALUE; DESCRIPTION
1a; Reagent; 3 uL; [4/3x] 1 uM AID/2.67 U/mL UDG
1b; Reagent; 3 uL; 2 U/mL UDG
1c; Reagent; 3 uL; 1 uM AID
2a; Compound; 46 nL; Follow-up plates (0.64 uM - 10 mM)
2b; Control; 46 nL; ATA ([…] - 10 mM)
3; Time; 10 min; incubation at room temperature
5; Time; 4 hr; incubation at room temperature
6; Reagent; 4 uL; [2x] 250 mM NaOH
7; Time; 15 sec; centrifuge at 1000 rpm
8; Time; 30 min; incubation at room temperature
9a; Detection; fluorescence (Read 1: AID); EnVision (PerkinElmer) plate reader, 540 excitation and 590 emission filters
9b; Detection; fluorescence (Read 2: UDG); EnVision (PerkinElmer) plate reader, 560 excitation and 665 emission filters
NOTES (numbers refer to sequence above)
1a; Reagents were dispensed in a medium-binding black solid-bottom Greiner plates (789176F) using a BioRptr liquid dispenser. Dispense 3 uL of [4/3x] 1 uM AID (provided by Kohli lab) and [4/3x] 2 U/mL UDG (NEB M0280L) into columns 1, 2, 5 to 48.
1b; Dispense 3 uL of [4/3x] 2 U/mL UDG into column 3.
1c; Dispense 3 uL of [4/3x] 1 uM AID into column 4.
2a; Compound (7-points [uM]: 0.64; 3.2; 16; 80; 400; 2,000; 10,000; […]) double pin-transferred (Dip Factor = 2) using the Kalypsys (Wako USA) pintool equipped with a 1536 pinhead for a final concentration range of 7.32 nM - 114 uM.
2b; 10 mM Aurintricarboxylic Acid (Sigma A1895) (ATA, 8-point, n = 2, 1:2.5 dilution in column 2) double pin-transferred (Dip Factor = 2) using the Kalypsys (Wako USA) pintool equipped with a 1536 pinhead for a [final] range of 186 nM - 114 uM.
3; Room temperature incubation.
4; Dispense 1 uL of substrate mixture from the Kohli lab [4x] […] DJC20 and [4x] 250 nM DJC23 into columns 1 to 48 .
5; Room temperature incubation.
6; Dispense 4 uL of substrate mixture [2x] 250 mM NaOH into columns 1 to 48.
7; Centrifugation step to remove bubbles.
8; Room temperature incubation
9a; Fluorescence signal (column label AID) was read using the EnVision plate reader. […]

Row | Structure (SMILES) | activity change, negative = inhibition [%]
1 | CCN1CCN(c2cc(C)c3cc(NC(=O)/C=C/c4cccc(Cl)c4)ccc3n2)CC1 | 2.14
2 | CCOc1ccc(Nc2sc(C(=O)c3ccc(F)cc3)c(N)c2S(=O)(=O)c2ccc(C)cc2)cc1 | -3.57
3 | CCc1ccccc1N(C)C(=O)c1sc2nc3n(c(=O)c2c1C)CCCCC3 | 1.65
4 | COc1ccc(CNC(=O)c2cnn3c(C)c(Cc4c(F)cccc4Cl)c(C)nc23)cc1 | -1.61
5 | COc1ccc(C(=O)c2cn(Cc3ccccc3F)c3ccc(F)cc3c2=O)cc1 | -4.88
6 | CCCCCCSc1nc(N)c2c3c(sc2n1)CCCC3C (stereo not drawn) | -13.7
7 | Cc1nc2c(C(=O)NCCc3ccc(Cl)cc3)cnn2c(C)c1Cc1ccc(F)cc1 | -12.3
8 | Cc1cccc(N2C(=O)N(CC(=O)C(C)(C)C)c3ccccc3S2(=O)=O)c1C | 2.18
9 | COc1ccccc1OCCn1c(C(C)Oc2ccccc2)nc2ccccc21 (stereo not drawn) | -7.15
10 | CCOc1ccccc1NC(=O)CN1C(=O)CC(c2ccc(OC)c(OC)c2)Sc2ccccc21 (stereo not drawn) | -2.93
11 | CCC(C(=O)N1CCN(c2cc(C)ccc2C)CC1)n1nc(C)n2c(cc3occc32)c1=O (stereo not drawn) | -15
12 | COc1ccc(-n2c(Cc3ccccc3)nnc2SCc2nc(-c3ccccc3C)no2)cc1 | -23.7
13 | COc1ccc(N2C(=O)CSC23C(=O)N(Cc2cccc(C(F)(F)F)c2)c2ccccc23)cc1 (stereo not drawn) | -6.88
14 | Cc1nc2cc(-c3ccccc3)nn2c(C)c1CCC(=O)N1CCN(c2ccc(F)cc2)CC1 | -8.14
15 | COc1ccc(C)cc1N(C)C(=O)c1sc2nc3n(c(=O)c2c1C)CCCCC3 | 1.37
16 | Cc1oc(-c2ccccc2Cl)nc1CS(=O)CC(=O)N1CCN(c2cccc(C(F)(F)F)c2)CC1 (stereo not drawn) | 1.61
17 | Cc1ccc2onc(CC(=O)N3CCN(c4cc(Cl)ccc4C)CC3)c2c1 | -3.38
18 | CCn1cc(C(=O)NCCc2ccc(OC)c(OC)c2)c(=O)c2cc(S(=O)(=O)N(C)C3CCCCC3)ccc21 | -16
19 | CC(C)c1ccc(NC(=O)c2ccc3c(O)c(S(=O)(=O)c4ccccc4)c(=O)[nH]c3c2)cc1 | 1.07
20 | CCn1cc(S(=O)(=O)c2ccc(C)cc2C)c(=O)c2cc(F)c(N3CCCC3)cc21 | 0.779

Row | Structure (SMILES) | activity change, negative = inhibition [%]
21 | Cc1cccc(CNC(=O)c2oc3c(c2C)-c2nn(Cc4ccccc4Cl)cc2CC3)c1 | 6.73
22 | COc1ccc(N2CCN(C(=O)c3cc4c(-c5ccccc5F)nn(C)c4s3)CC2)cc1 | -2.54
23 | CCc1cccc(-n2c(C)nc3c(cnn3-c3ccc(Cl)cc3)c2=O)c1 | 2.34
24 | CCOc1ccc(-c2nc(CSCC(=O)N3CCN(c4cccc(C(F)(F)F)c4)CC3)c(C)o2)cc1 | -17.8
25 | Cc1ccc(-n2ncc(C(=O)NCCc3ccccc3)c2C2CCN(C(=O)OC(C)(C)C)CC2)c(C)c1 | -6.03
26 | CCn1cc(C(=O)NCCc2ccc(OC)c(OC)c2)c(=O)c2cc(S(=O)(=O)N3CCC(C)CC3)ccc21 | -8.81
27 | COc1cc2nc(NC(=O)c3ccc(S(=O)(=O)N4CCc5ccccc54)cc3)sc2cc1OC | 3.33
28 | Cc1ccc2oc(C(=O)NCC(c3ccc(Cl)cc3)N3CCOCC3)c(C)c2c1 (stereo not drawn) | -1.52
29 | N=c1n(CCN2CCCCC2)c2ccccc2n1CC(O)COc1ccc(Cl)cc1Cl (stereo not drawn) | -4.14
30 | CCCCN(CC)CCNC(=O)c1cc2c(=O)oc3ccc(C)cc3c2s1 | 3.87
31 | O=C(Nc1ccc(F)cc1F)c1ccc2c(O)c(S(=O)(=O)c3ccc(Cl)cc3)c(=O)[nH]c2c1 | 6.68
32 | CCC(C(=O)Nc1cc(Cl)ccc1OC)n1nc(-c2ccccc2)ccc1=O (stereo not drawn) | 0.722
33 | CCCNC(=O)c1cnn2c(C)c(Cc3c(C)cc(C)cc3C)c(C)nc12 | -0.105
34 | CCc1ccc(NC(=O)CSc2nccn2-c2cccc(C)c2C)cc1 | -12.7
35 | Cc1c(Cl)cccc1-n1ncc(C(=O)NCc2cccs2)c1C1CCN(C(=O)OC(C)(C)C)CC1 | -10.8
36 | Cc1nc2ccccc2n1CCc1nc2c3ccccc3nc(SCC(=O)Nc3ccc(C(C)C)cc3)n2n1 | -1.98
37 | COc1ccc(NC(=O)c2c(NC(=O)c3ccc(Br)cc3)sc3c2CCCC3)cc1 | -4.81
38 | Cc1ccccc1Cc1c(C)nc2nc(SCC(=O)NCCc3ccc(Cl)cc3)nn2c1C | -12.4
39 | COCCCNC(=O)c1oc2c(c1C)-c1nn(Cc3cccc(Cl)c3)cc1CC2 | -14.6
40 | Cc1cccc(-n2c3nc(=O)[nH]c(=O)c-3cc3ccc(Cl)cc32)c1C | -6.3

Row | Structure (SMILES) | activity change, negative = inhibition [%]
41 | Cc1cc(N)c(-n2cc3c(c2-c2ccc(Br)cc2)c(=O)n(C)c(=O)n3C)cc1C | -5.86
42 | Cc1cccc(Cn2nnc3c(=O)[nH]c(C4CCCN(C(=O)c5ccc(C(C)(C)C)cc5)C4)nc32)c1 (stereo not drawn) | -5.24
43 | COc1ccc(CCN2CCC(CNC(=O)c3cnn(-c4cccc(Cl)c4)c3C3CCN(C(=O)OC(C)(C)C)CC3)CC2)cc1 | -5.53
44 | COc1cc(NC(=O)CCc2c(C)nc3c4c(C)cc(C)nc4nn3c2C)cc(OC)c1 | 3.35
45 | CCOC(=O)c1ccc(-c2ccc(/C=C(\C#N)c3nc4ccc(C)cc4[nH]3)o2)cc1 | -7.54
46 | Cc1ccc(C)c(N2CCN(CCCNC(=O)c3cnn(-c4cccc(Cl)c4)c3C3CCN(C(=O)OC(C)(C)C)CC3)CC2)c1 | -6.96
47 | Cc1cccc(OC(C)C(=O)N2CCC(c3nc4ccccc4o3)CC2)c1C (stereo not drawn) | -9.18
48 | COc1ccc(-c2csc3nc(-c4ccc(C)cc4)oc(=O)c23)cc1OC | -0.182
49 | COc1ccc(OCCCn2c(=O)oc3ccc(C)cc32)cc1 | -5.37
50 | Cc1ccc(Cl)cc1N(C)C(=O)c1cc2ccc3cccnc3c2[nH]1 | 0.172
51 | COc1ccc(OC)c(NC(=O)Cn2c(=O)cc(C)c3c(C)nn(-c4cccc(Cl)c4C)c32)c1 | 10.9
52 | COc1ccccc1NC(=O)c1cc2cc3ccc(OC)c(Cl)c3nc2s1 | 8.79
53 | Cc1ccc(C)c(CSc2cn(CCNC(=O)c3cccs3)c3ccccc23)c1 | -2.36
54 | CCOc1ccc(NC(=O)CSc2nccn2-c2cccc(C)c2C)cc1 | -4.02
55 | CCOc1ccc(S(=O)(=O)c2c(C(=O)c3ccc(C)c(C)c3)cnc3ccccc23)cc1 | -3.6
56 | CCC1CCCCN1C(=O)CSc1nc(-c2ccc(OC)cc2)cc(C(F)(F)F)n1 (stereo not drawn) | -16.9
57 | CCn1cc(C(=O)NCc2ccccc2OC)c(=O)c2cc(S(=O)(=O)N3CCCCC3)ccc21 | -14.6
58 | Cc1ccccc1OCC(=O)Nc1cccc(C(=O)OCc2cc(=O)n3c(C)csc3n2)c1 | 1.99
